Source: PubChem (National Center for Advancing Translational Sciences (NCATS))
ATXN2 expr inh: inhibitors of ATXN2 expression | HEK-293 ATXN2-luciferase reporter, luminescence, 24 h | Potency, µM (titrated, usually from 57 µM), for inactives: at the highest dose activity change, negative = inhibition, hits mostly inhibitors | 360,000 tested, 0.72% active; note: % is set by controls: 0 for no effect and ±100 for the full control effect; nearly all actives have a fitted effect of over 55% in size
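ATXN2-luciferase reporter cells (luciferase flanked by upstream and downstream ATXN2 gene portions) were treated 24 h at 37 °C with compounds at up to 57 uM. SteadyGlo luminescence gave expression; GF-AFC fluorescence gave viability.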
TGFb inhibitor: inhibitors of TGF-b signaling. HepG2 CAGA-GFP TGF-b/SMAD3 reporter, GFP fluorescence, 18 h; TGF-beta stimulated, 500 pg/mL final. Potency, µM (titrated, usually from 46.1 µM), without a hit: top-dose activity, negative = inhibition, most hits filed as inhibitors. 410,000 tested, 1.2% active. AID 588855; note: % is set by controls: 0 for no effect and ±100 for the full control effect; nearly all actives have a fitted effect of over 65% in size
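Cell-based qHTS in HEPG2 carrying a CAGA-GFP Smad reporter; compounds added before 500 pg/mL final TGF-beta, 18 h incubation at 37 degrees C, GFP fluorescence quantified per cell by imaging cytometry.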
HepG2 tox: kills HepG2 cells in TGF-b inhibitor counter-screen | 410,000 tested, 0.76% active | Potency, µM (doses to about 46.1 µM), without a hit: at the top dose activity change, negative = cytotoxicity, usual class: cytotoxic | HepG2 CAGA-GFP viability, ATP luminescence, 18 h
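HepG2 CAGA-GFP cells (1000/well, DMEM with 1% FBS) received compound, then TGF-beta at 500 pg/mL final, and were incubated 18 hours at 37 degrees C. Viability was read by CellTiter-Glo luminescence. Media-only wells were set as complete cell-killing and DMSO as no toxicity.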
HT1080 IDH1KD tx: toxicity to HT-1080 IDH1 knockdown cells (counter line); HT-1080 IDH1 knockdown viability, ATP luminescence, 48 h; Potency, µM (top dose mostly 46.1 µM), for inactives: top-dose activity, negative = toxicity, most hits filed as cytotoxic; 360,000 tested, 2% active; AID 686971;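 note: 0% = DMSO wells and -100% = cell-free medium wells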
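In this qHTS, HT-1080 cells depleted of IDH1 are exposed for 48 h at 37 °C to compound titrations. Toxicity is scored from CellTiter-Glo luminescence, with DMSO as full viability and medium alone as none.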
HT1080-NT tox: kills 2HG-producing HT-1080-NT fibrosarcoma cells; HT-1080-NT fibrosarcoma viability, CellTiter-Glo ATP luminescence, 48 h; Potency, µM (doses to about 46.1 µM), inactives show at the highest dose activity, negative = less viability, usual class: cytotoxic; AID 686970; 360,000 tested, 1.6% active;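 note: NT is the 2HG producing partner of a matched IDH1 knockdown line; 0% = DMSO-treated cells and -100% = media-only wells without cells; nearly all actives have a fitted effect of over 55% in size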
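Viability of the 2HG-overproducing fibrosarcoma line after 48 hours of compound exposure at 37 degrees C was determined by luminescence with CellTiter-Glo, and concentration-effect curves were then fitted and categorized.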
ATXN viability: viability counter-screen for ATXN expression inhibitors; S2 cells (HEK-293 line with an ATXN2-luciferase reporter) viability, CellTiter-Fluor protease fluorescence, 24 h; Potency, µM (highest dose often 56.7 µM), usual class: cytotoxic; 400,000 tested, 0.49% active; note: nearly all actives have a fitted effect of over 40% in size
An asterisk follows results filed as active; i = inactive; ? = inconclusive; · = no result given. A selection: hits, their analogues and other compounds. The true share with any hit is near 3.9%. Calls come from the whole dose curve; as a rule, active = well fitted curve in the direction sought with a large enough effect; inconclusive = small, poorly fitted or top-dose-only effect, or another doubt; inactive = no such curve, though single readings can be large; an effect the other way counts as inactive or inconclusive. Potency is the fitted concentration of half-maximal effect.

SMILES	ATXN2 expr inh	TGFb inhibitor	HepG2 tox	HT1080 IDH1KD tx	HT1080-NT tox	ATXN viability
C=CCNc1nc(NCc2ccc(NC(C)=O)cc2)c2sc(-c3ccccc3)cc2n1	?	?	11µM*	-21%	18µM*	32µM*
CCOC(=O)c1c(NC(=O)CSc2nnnn2-c2ccccc2OCC)sc2c1CC(C)(C)NC2(C)C	?	?	-48%	?	?	?
O=C1CCCC(=O)N1c1ccc(O)cc1	8%	-7%	-8%	-2%	2%	i
O=C(Nc1cccc(Cl)c1N1CCCC1)c1ccc([N+](=O)[O-])o1	-21%	1%	-24%	2%	-16%	i
Cc1nn(C(=O)c2ccccc2)c(C)c1Sc1ccc(Cl)cc1	25µM*	?	-50%	·	·	28µM*
CSc1ncc(CN2CCc3c([nH]c4ccccc34)C2c2cccc(O)c2)cn1 (stereo not given)	-38%	11µM*	-80%	-14%	-5%	i
CCOc1ccc(NC(=O)c2cc(-c3ccc(C)c(F)c3)on2)c([N+](=O)[O-])c1	4%	27%	11%	·	·	i
CN1CCN(c2nc3ccccc3nc2C(C#N)S(=O)(=O)c2ccccc2)CC1 (stereo not given)	·	7.9µM*	-42%	-1%	-1%	i
CCCc1cnc(Nc2nc(C(N)Cc3ccc(C(F)(F)F)cc3)cs2)nc1 (stereo not given)	-16%	?	11µM*	?	16µM*	·
O=C(NNc1ccccc1)C(CCO)C(=O)NNc1ccccc1	-29%	5%	3%	6.5µM*	7.3µM*	i
Cc1cscc1-c1cc2nc(NCCCN(C)C)n(C)c(=O)c2s1	-17%	-8%	-11%	?	?	i
COc1cccc(CNC(=O)C2CCN(C(=O)N3CCOc4ccc(Cl)cc43)CC2)c1OC	·	-29%	-23%	·	·	·
O=C(O)c1cc(NCc2cc(O)ccc2O)ccc1O	·	-21%	-4%	·	·	·
Cc1ccc(C(=O)NC(=S)Nc2ccc(NC(=O)c3cccc(Cl)c3)cc2)cc1	-31%	?	-40%	26µM*	?	?
Cc1ccc(NS(=O)(=O)c2ccc(Cl)c(C(=O)Nc3ccccc3-c3nc4ccccc4[nH]3)c2)cc1C	?	11µM*	-77%	8.2µM*	6.5µM*	?
Cc1ccc2nc(Cl)c3cc(C(=O)NCCCN4CCCC4)sc3c2c1	-20%	?	-59%	?	18µM*	?
COc1cc2c(C(=O)N3CCN(c4cccc(C(F)(F)F)c4)CC3)cn(CC(C)C)c(=O)c2cc1OC	?	11µM*	-27%	·	·	?
N#C/C(=C/c1ccc(N2CCCCCC2)o1)c1ccc(F)cc1	?	29%	-28%	9.2µM*	?	?
Cc1ccc(Nc2c(-c3ccccc3O)nc3cnccn23)cc1	-23%	-6%	38%	-10%	-10%	i
O=C1C(=O)c2ccc(-c3ccccc3)cc2-c2ccccc21	?	?	2.5µM*	3.3µM*	3.7µM*	5.6µM*
Cc1ccc(C(C)OC(=O)C2(C)CCC(C(=O)O)C2(C)C)cc1 (stereo not given)	14%	·	·	·	·	i
CCCN1C(=O)C2(c3ccccc31)c1c(oc3ccc(C)cc3c1=O)C(=O)N2CCOC (stereo not given)	3%	-3%	0%	·	·	i
CCOc1ccc(-c2csc(-c3c(N)c(C(=O)c4ccc5c(c4)OCO5)n4ccccc34)n2)cc1	9%	-10%	-8%	·	·	i
CCc1nc2ccc(C(=O)Nc3cc(-c4ccccc4)ccc3OC)cn2c1N(CC)CCN(C)C	?	?	14µM*	13µM*	18µM*	·
NC(=O)CC(NC(=O)Cc1ccc(Br)cc1)c1ccc(N2CCN(c3ccc(F)cc3)CC2)c([N+](=O)[O-])c1 (stereo not given)	?	?	11µM*	-12%	-20%	?
SMILES	ATXN2 expr inh	TGFb inhibitor	HepG2 tox	HT1080 IDH1KD tx	HT1080-NT tox	ATXN viability
CNC(=O)c1ccsc1NC(=O)c1ccc(S(=O)(=O)N2CCCc3ccccc32)cc1	?	?	-17%	-3%	-14%	i
Cc1ccc(-c2cn3nc(N4CCCC(C(=O)Nc5ccc(F)cc5)C4)sc3n2)cc1 (stereo not given)	·	-17%	-26%	·	·	·
Fc1cccc(F)c1/C=N/NC(=S)Nc1cccnc1	-26%	-5%	-15%	7%	8%	?
COc1ccc2nc(NC3=NC(c4ccccc4)CC(=O)N3)nc(C)c2c1 (stereo not given)	-13%	-27%	-38%	18µM*	?	i
CC1=CC(C)(C)N(C(=O)CCl)c2cc(C)ccc21	1%	20%	-9%	-4%	-12%	i
Cc1nc(N)nc(N)c1/C=C/C(C)(C)c1ccc(Cl)cc1	?	?	-69%	0.0082µM*	0.029µM*	i
COc1ccc(-c2nc(NC(=O)c3cc(C(C)(C)C)nn3C)sc2C)cc1	-23%	?	-3%	?	16µM*	i
Cc1ccccc1OCC(=O)NCC(=O)OCC(=O)c1ccc(Br)cc1	·	16%	5%	·	·	·
C#CCNC(=O)C[C@@H]1C[C@@]2(C(=O)OC)CC(C)(C)CC=C2N(Cc2ccco2)C1=O	·	·	·	7%	8%	·
N#C/C(=C\c1cccc(O)c1)C(=O)N1CCCCC1	15%	13%	-15%	-11%	-1%	i
CCC1=Nc2cc(C(=O)NCc3ccco3)ccc2Sc2ccccc21	-18%	-28%	-15%	5.8µM*	2.6µM*	?
